# This is a sample that favours compounds with a hit; in the whole collection about 1.7% have one here.
# CCHF vOTU inh – CCHFV vOTU protease inhibitors, primary screen, biochemical, Pep-AMC substrate, fluorescence. 0.55% of 370,000 active. AID 651958, 2012. Crimean-Congo hemorrhagic fever virus L polyprotein viral ovarian tumor (vOTU) protease …. inhibition, % at 11.5 µM; in the data active means inhibition above about 30%; further: 0% = vehicle wells with enzyme and 100% = no enzyme wells
# Mtb hypoxia inh – PubChem AID 1159583; fluorescence inhibition, % (no concentration beside the values); 0.1% of 300,000 active; M. tuberculosis hypoxia-regulated fluorescent reporter, fluorescence; in the data active means fluorescence inhibition mostly above about 23%, no sharp cut-off; inactive means mostly below about 17%
# PfHsp40 rescue – rescue of yeast from PfHsp40 toxicity, primary screen, S. cerevisiae, ATP luminescence. S. cerevisiae expressing PfHsp40, growth rescue. growth rescue, % at 12.5 µM. 0.68% of 340,000 active. AID 504582, 2011; in the data active means growth rescue above about 28%, passing the limit was not always enough; inconclusive means no clear call, values can overlap the other calls;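 further: yeast W303a lacking pdr1 and pdr3 grown in galactose medium; growth measured after three days at 30 °C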
# RN4220 kill – growth inhibition of S. aureus RN4220, primary screen, OD600 | inhibition, % (no concentration beside the values) | 16 h | 0.33% of 330,000 active; in the data active means inhibition above about 85%;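 further: plate controls were untreated cells for no effect and reference antibiotic for full effect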
# BH1578 lux ind – inducers of Vibrio cholerae quorum light production without autoinducers, primary screen, BH1578 luxS cqsA deficient, single point; V. cholerae BH1578 lux reporter, luminescence, 6 h; activation, % at 18.7 µM; 0.16% of 350,000 active; in the data active means activation mostly above about 9.7%, no sharp cut-off; inconclusive means no clear call, values can overlap the other calls; inactive means mostly below about 3.7%
# ugtP null kill – growth inhibition of ugtP-null S. aureus, primary screen, RN4220 ugtP deletion, OD600; 16 h; growth inhibition, % (no concentration beside the values); 0.54% of 330,000 active; AID 1259309, 2017; in the data active means growth inhibition above about 68%;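 further: plate controls were untreated wells for no effect and antibiotic for full effect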
# Active calls of the source: *; i = inactive; u = inconclusive; x = no result shown; + = active, no number.
SMILES,CCHF vOTU inh,Mtb hypoxia inh,PfHsp40 rescue,RN4220 kill,BH1578 lux ind,ugtP null kill
COCCCNC(=O)c1ccc(S(=O)(=O)c2ccc(C)cc2)c(NC(C)=O)c1,2,0,91*,-3,i,2
O=C1NC(=O)C(=Cc2ccc(Cl)cc2Cl)S1,17,7,u,91*,i,93*
COc1ccc([N+](=O)[O-])c(S(=O)(=O)c2ccccc2)n1,2,20,x,42,i,96*
COc1cc(NS(=O)(=O)c2ccc(NC(=O)C=Cc3cccc([N+](=O)[O-])c3)cc2)ncn1,x,5,x,3,x,-1
O=C(CSc1ccc(-c2ccccn2)nn1)NCc1ccc(F)cc1,-8,13,248*,6,i,-1
CC(=O)NC(c1cccs1)c1cc([N+](=O)[O-])c2cccnc2c1O (stereo not given),28,16,243*,53,0,39
O=C(NC1CCSc2ccccc21)c1cccc(OC(F)F)c1 (stereo not given),10,-3,0,0,0,1
O=C1CC(O)(C(F)F)Oc2ccc3ccccc3c21 (stereo not given),-33,x,0,1,i,-13
COc1ccc(CN2CCC3C=CCC(C(=O)NCCc4ccccc4)C3C2=O)cc1OC (stereo not given),x,12,x,5,x,3
COc1cc(C=NNC(=O)C(N)=O)ccc1OC(=O)c1cccs1,x,4,x,6,x,-1
Cc1ccc(CNC(=O)[C@]2(C)CCC[C@@]3(C)C4CC[C@@]5(C)C[C@]4(CCC32)CC5=O)cc1 (stereo not given in full),8,x,95*,x,-19,x
Cc1oc2c(cc(NS(=O)(=O)c3ccc(C(C)C)cc3)c3ccccc32)c1C(=O)O,27,x,-1,x,-1,x
Cc1noc(C)c1NC(=O)Nc1ccc2c(c1)C(=O)N(C(C)CO)CC(C)C(CN(C)C(=O)Nc1c(C)noc1C)O2 (stereo not given),x,10,x,2,x,4
COc1ccc(C(=O)NCC(=O)NN=Cc2cccc(OC(=O)c3ccco3)c2)cc1OC,x,0,x,2,x,2
N#CC(=Cc1ccc(O)c([N+](=O)[O-])c1)c1nc2ccccc2s1,x,x,x,96*,x,97*
COc1cccc(C(NC(C)=O)c2ccc3cccnc3c2O)c1 (stereo not given),-1,x,u,x,2,x
O=Cc1c(N2CCSCC2)nc2ccccn2c1=O,13,40*,-1,0,-1,1
N=C1SCC(=O)N1c1ncc(Cc2cccc(Cl)c2)s1,22,16,0,97*,0,98*
COC(=O)Cc1[nH]n(-c2nc3ccccc3s2)c(=O)c1C(C)=O,-7,2,-1,4,+,5
O=S(=O)(O)c1ccc(N=Nc2ccccc2)cc1,1,-5,-1,-3,i,-4
O=C(Oc1nsnc1N1CCOCC1)N1CCCC1,4,x,0,3,0,-1
COc1ccc(-c2csc(Nc3ccccc3)n2)cc1,9,5,57*,-10,i,14
CCn1nc(C)cc1C(=O)Sc1ccc(Cl)cc1Cl,6,-5,-3,24,i,96*
COc1cc(NC(=O)c2ccccc2Cl)c2ncccc2c1,0,11,1,-6,-1,-3
Cc1ccc(C(=O)NNC(=S)NC(=O)c2ccccc2)cc1,-1,-10,17,36,0,16
SMILES,CCHF vOTU inh,Mtb hypoxia inh,PfHsp40 rescue,RN4220 kill,BH1578 lux ind,ugtP null kill
Cc1ccc(C(=O)ON=CC2=C(Cl)c3ccccc3CC2)cc1,x,x,x,0,x,17
O=C(NC(Cc1ccccc1)C(=O)CCl)OCc1ccccc1 (stereo not given),x,-7,x,101*,x,100*
CCOC(=O)C1CCCN(C(=O)c2cccc(S(=O)(=O)N(C)c3ccc(OC)cc3)c2)C1 (stereo not given),5,6,-2,6,0,8
COc1ccc(-c2c[n+](CC(=O)OC3CC(C)CCC3C(C)C)c3n2CCC3)cc1 (stereo not given),17,x,1,100*,i,100*
C=CCNC(=O)C(=Cc1cn(-c2ccccc2)nc1-c1cccc([N+](=O)[O-])c1)NC(=O)c1ccccc1,x,-13,x,4,x,-7
O=C(CN1c2ccccc2Sc2ccccc21)NNC(=S)Nc1ccc(Cl)cc1,-8,16,75*,-5,i,-5
CC(=O)Nc1nn(C)c2nc3cc(C)ccc3cc12,17,x,0,-4,0,-11
O=C(CSc1ncccn1)N1CCCc2ccccc21,-4,2,1,11,0,25
O=C(Nc1ccc(C2=NCCN2)cc1)c1ccc(C(=O)Nc2ccc(C3=NCCN3)cc2)c(Cl)c1,-9,x,234*,x,-10,x
C=C(C)CSc1nc2sc3c(c2c(=O)n1C1CCCCC1)CCN(C)C3,-49,13,1,100,i,+
O=C(CN1C(=O)COc2ccccc21)N1CCCC1,-6,-7,0,0,1,-4
Cc1ccc(OCC(=O)NN=Cc2ccco2)cc1,x,10,x,8,x,6
COc1ccccc1NC(=O)CN1CCN(CC(=O)Nc2ccc(Cl)c(C(F)(F)F)c2)CC1,15,x,1,-15,i,-26
CCOC(=O)CC1c2ccccc2S(=O)(=O)N1c1cccc(OC)c1 (stereo not given),x,11,x,9,x,3
CCOc1ccc(CCNC(=O)c2ccc(CS(=O)Cc3ccccc3Cl)o2)cc1 (stereo not given),5,10,-1,-3,0,14
Cc1nnc(SCC2=C(C(=O)O)N3C(=O)C(NC(=O)Cn4nc(C(F)F)cc4C)C3SC2)s1 (stereo not given),-15,x,-1,100*,1,101*
Cc1cccc(NC(=S)NC(=NS(=O)(=O)c2ccccc2)c2ccccc2)c1,x,x,x,18,x,-7
CC(C)(C)c1ccc(C(=O)CC(Sc2ccc(Cl)cc2)C(=O)O)cc1 (stereo not given),8,0,75*,-3,i,55
COc1ccc(-c2c(-c3ccccc3OC)sc3ccccc23)cc1,8,2,-2,-10,i,87*
O=C(NN=Cc1cc([N+](=O)[O-])ccc1O)c1ccc2c(c1)OCCO2,x,6,x,90*,x,68
COc1ccc(/C=C2/C(=O)N(c3ccccc3)N=C2C)cc1,x,12,x,2,-1,3
COc1ccc(CN(C)C(=O)c2cccc(S(=O)(=O)N3CCCc4ccccc43)c2)c(OC)c1OC,2,28*,1,6,-1,1
CC(C)/C=C(/C(=O)c1ccc(Cl)cc1Cl)n1cncn1,-4,11,399*,-1,i,-5
O=C(Nc1ccc(S(=O)(=O)N2CCCC2)cc1)c1ccccc1,4,-5,0,4,-1,1
COc1ccc(OC)c(C(c2c(O)c3ccccc3oc2=O)c2c(C)n(C)n(-c3ccccc3)c2=O)c1 (stereo not given),-10,-1,46*,1,-4,2
CC(C)n1c(C=Cc2ccccc2)nc2ccccc21,x,11,x,10,x,15

# Screens deposited in PubChem BioAssay by several laboratories.
